In patent US20140271602, “NUCLEOTIDE-SPECIFIC RECOGNITION SEQUENCES FOR DESIGNER TAL EFFECTORS” (THE BROAD INSTITUTE INC., published 2014):
Changes are numbered by the printed parent chain.

Experiments:
Test in all cases: cell_activity; luciferase reporter
Settings in all cases: tags: VP64, 2A-GFP; dsDNA, one strand shown
[1] = biological target: T1, TALE2-HN (CACNA1C site 2 activator) (Xanthomonas (engineered), UniProt P14727 SEQ:1-983)
T1 chain: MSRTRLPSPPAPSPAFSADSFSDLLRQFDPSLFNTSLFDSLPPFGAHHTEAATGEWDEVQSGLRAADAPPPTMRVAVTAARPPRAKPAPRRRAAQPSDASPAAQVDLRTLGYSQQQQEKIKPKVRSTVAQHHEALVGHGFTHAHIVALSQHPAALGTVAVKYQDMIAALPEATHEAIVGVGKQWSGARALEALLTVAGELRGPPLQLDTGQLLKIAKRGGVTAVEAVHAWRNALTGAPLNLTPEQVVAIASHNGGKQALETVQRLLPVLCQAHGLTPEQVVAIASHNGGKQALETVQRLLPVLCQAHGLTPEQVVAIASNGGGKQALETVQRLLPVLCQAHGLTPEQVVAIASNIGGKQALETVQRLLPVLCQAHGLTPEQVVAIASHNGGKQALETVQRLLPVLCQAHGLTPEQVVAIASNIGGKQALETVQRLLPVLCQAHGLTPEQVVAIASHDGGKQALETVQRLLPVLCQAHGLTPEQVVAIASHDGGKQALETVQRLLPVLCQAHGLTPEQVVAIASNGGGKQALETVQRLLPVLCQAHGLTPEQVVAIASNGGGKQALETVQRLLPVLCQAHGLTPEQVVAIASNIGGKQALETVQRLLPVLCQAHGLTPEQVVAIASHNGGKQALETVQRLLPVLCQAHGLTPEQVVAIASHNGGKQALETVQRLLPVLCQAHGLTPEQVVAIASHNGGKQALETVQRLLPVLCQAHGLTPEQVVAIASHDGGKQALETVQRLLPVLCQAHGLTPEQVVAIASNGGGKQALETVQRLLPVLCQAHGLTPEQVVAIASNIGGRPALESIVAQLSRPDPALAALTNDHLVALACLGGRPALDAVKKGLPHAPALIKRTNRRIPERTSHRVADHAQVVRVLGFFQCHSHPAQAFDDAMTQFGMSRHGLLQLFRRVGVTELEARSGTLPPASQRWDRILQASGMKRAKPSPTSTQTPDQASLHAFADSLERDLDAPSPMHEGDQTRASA

[2] = biological target: T2, TALE2-NH (CACNA1C site 2 activator) (Xanthomonas (engineered), UniProt P14727 SEQ:1-983)
T2 chain: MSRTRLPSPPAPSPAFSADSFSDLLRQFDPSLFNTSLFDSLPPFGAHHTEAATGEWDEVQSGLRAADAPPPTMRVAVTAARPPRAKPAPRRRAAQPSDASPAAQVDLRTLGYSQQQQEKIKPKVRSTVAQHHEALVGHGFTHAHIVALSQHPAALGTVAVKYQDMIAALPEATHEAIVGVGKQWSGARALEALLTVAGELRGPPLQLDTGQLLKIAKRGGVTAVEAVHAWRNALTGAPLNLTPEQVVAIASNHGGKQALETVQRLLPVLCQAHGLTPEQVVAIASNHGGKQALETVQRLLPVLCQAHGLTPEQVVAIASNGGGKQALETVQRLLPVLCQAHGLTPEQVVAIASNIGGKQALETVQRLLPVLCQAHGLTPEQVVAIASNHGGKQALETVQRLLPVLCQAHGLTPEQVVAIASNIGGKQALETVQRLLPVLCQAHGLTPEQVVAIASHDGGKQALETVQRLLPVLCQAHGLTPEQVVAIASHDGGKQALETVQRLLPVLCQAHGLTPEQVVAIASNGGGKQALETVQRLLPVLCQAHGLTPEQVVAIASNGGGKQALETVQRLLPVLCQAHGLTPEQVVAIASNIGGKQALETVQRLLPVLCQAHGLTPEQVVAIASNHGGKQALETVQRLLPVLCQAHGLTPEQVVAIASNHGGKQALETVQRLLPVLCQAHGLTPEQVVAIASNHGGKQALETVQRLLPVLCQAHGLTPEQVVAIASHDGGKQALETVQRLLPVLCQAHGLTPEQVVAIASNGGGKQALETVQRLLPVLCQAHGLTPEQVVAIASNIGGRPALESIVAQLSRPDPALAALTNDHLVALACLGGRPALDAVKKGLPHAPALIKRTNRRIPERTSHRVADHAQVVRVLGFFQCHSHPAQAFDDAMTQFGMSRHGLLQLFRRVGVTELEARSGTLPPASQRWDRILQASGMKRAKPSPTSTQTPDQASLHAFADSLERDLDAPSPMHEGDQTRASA

[3] = biological target: T3, TALE2-NK (CACNA1C site 2 activator) (Xanthomonas (engineered), UniProt P14727 SEQ:1-983)
T3 chain: T2 chain with H253K, H287K, H389K, H627K, H661K, H695K

[4] = biological target: T4, TALE1-NN (CACNA1C site 1 activator) (Xanthomonas (engineered), UniProt P14727 SEQ:1-983)
T4 chain: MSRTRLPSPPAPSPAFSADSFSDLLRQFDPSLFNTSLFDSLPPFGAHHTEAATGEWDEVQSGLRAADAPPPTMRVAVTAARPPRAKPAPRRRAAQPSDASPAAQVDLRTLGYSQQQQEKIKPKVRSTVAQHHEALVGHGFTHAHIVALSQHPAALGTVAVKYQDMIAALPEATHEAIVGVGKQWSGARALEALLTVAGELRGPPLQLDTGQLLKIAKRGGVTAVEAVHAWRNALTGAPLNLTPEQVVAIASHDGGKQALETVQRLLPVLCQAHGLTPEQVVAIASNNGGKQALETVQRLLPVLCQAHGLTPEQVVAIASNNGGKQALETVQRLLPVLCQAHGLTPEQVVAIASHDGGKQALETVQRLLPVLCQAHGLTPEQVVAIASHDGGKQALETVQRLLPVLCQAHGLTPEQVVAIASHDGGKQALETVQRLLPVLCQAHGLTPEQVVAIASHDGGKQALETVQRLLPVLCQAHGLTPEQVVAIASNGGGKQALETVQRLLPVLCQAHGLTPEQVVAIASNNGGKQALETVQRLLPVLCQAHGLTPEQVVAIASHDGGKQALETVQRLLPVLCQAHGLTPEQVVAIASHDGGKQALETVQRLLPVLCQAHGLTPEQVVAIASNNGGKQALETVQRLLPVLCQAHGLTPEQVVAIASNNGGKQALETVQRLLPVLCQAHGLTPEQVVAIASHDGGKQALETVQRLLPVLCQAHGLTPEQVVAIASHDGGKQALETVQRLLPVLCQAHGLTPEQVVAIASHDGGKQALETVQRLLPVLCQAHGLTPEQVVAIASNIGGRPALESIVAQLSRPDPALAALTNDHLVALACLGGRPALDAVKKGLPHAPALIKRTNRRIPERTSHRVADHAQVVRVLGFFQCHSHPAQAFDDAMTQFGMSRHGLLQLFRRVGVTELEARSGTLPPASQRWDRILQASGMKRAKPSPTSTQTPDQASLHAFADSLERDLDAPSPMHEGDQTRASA

[5] = biological target: T5, TALE1-NK (CACNA1C site 1 activator) (Xanthomonas (engineered), UniProt P14727 SEQ:1-983)
T5 chain: T4 chain with N287K, N321K, N525K, N627K, N661K

TAATAGACCTTAGGGCTA
binding signal [1]: 13.9 % reduction vs wild-type site | binding signal [2]: 66.1 % reduction vs wild-type site | binding signal [3]: 36.3 % reduction vs wild-type site

TCAACCCCTGCCGGCCCA
binding signal [4]: 35.4 % reduction vs wild-type site | binding signal [5]: 40.3 % reduction vs wild-type site

TAATAAACCTTAAAACTA
binding signal [2]: < 10 % of wild-type site activation
